# The full list was thinned out, with hits kept by preference.
# AMPAR-TARP mod – GluA2-stargazin AMPA receptor complex modulation. O88602+P19491. HEK293 GluA2+stargazin, membrane potential dye (FDSS), glutamate EC50; hits were called plate by plate, in both directions. calls only at 30 µM. 40,000 compounds, 3.5% hits;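 active = any of four per-well response measures lying three or more SD from its plate-wide compound average, in either direction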
# GIRK2 activator – Activates human GIRK2-containing potassium channels; P48051; HEK293 GIRK2/NPY4 cells, thallium flux fluorescence; activation (% efficacy), % for hits at 75 µM; 34,000 tested, under 10 active; AID 1259324;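 active = primary screen hit, no activity in plain HEK293 cells, and in GIRK2-only cells above 5% efficacy rising with concentration; inactive = the rest, including fluorescent compounds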;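 also: efficacy is normalized control-subtracted fluorescence 15 s after thallium addition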
# Target sequence (P48051 whole entry, looked up): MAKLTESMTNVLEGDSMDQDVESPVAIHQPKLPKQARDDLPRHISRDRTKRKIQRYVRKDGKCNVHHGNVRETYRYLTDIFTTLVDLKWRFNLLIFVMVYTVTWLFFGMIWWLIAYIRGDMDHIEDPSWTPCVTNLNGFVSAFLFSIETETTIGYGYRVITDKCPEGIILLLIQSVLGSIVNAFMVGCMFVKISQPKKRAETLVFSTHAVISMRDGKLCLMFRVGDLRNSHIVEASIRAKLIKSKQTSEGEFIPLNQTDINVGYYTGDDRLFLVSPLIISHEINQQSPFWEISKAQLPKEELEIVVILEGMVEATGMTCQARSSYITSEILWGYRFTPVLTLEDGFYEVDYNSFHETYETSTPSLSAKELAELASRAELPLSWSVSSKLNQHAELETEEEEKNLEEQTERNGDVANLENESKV
# An asterisk follows results filed as active; i = inactive; . = no result shown; + = active, no number; ! = not confirmed by another sample.
SMILES,AMPAR-TARP mod,GIRK2 activator
COc1ccc(CCS(=O)(=O)NCC2CCN(Cc3ccccc3)CC2)cc1,+,i
Cc1ccccc1NC(=O)CSc1nc(C)c(C(=O)Nc2ccccc2)c(-c2ccc(Cl)cc2)c1C#N,i,.
CCOC(=O)c1sc2cccc(F)c2c1S(=O)(=O)Nc1cc(Cl)c(OC)cc1OC,+,.
Cc1ccc(Oc2cccc(NC(=O)c3cccc(C(F)(F)F)c3)c2)nn1,i,i
O=C(CC1CCCCN1S(=O)(=O)c1ccccc1)NCc1cccs1 (configuration not stated),i,.
Cc1ccc(C(=O)Nc2nnc(-c3cccs3)o2)cc1,i,.
Cc1ccc(C(CNC(=O)NC2CCCCC2)N2CCOCC2)cc1 (configuration not stated),+,i
O=C(Cc1cccs1)N1CCN(c2cc(N3CCCC3)ncn2)CC1,+,i
CCOc1ccc(-c2ccc(=O)n(CCCC(=O)Nc3cc(Cl)ccc3C)n2)cc1,.,i
CC(C(=O)Nc1cc(Cl)ccc1O)N1C(=O)c2ccccc2S1(=O)=O (configuration not stated),+,i
O=C(NCC(c1ccc2c(c1)OCO2)N1CCN(c2ccccc2F)CC1)c1ccsc1 (configuration not stated),i,i
CSc1ncccc1C(=O)N1CCC(CNC(=O)c2cc(Cl)cc(Cl)c2)CC1,i,i
CN(C)C(CNC(=O)C1(c2ccc(Cl)cc2)CCCC1)c1ccsc1 (configuration not stated),+,i
COc1ccc(OC)c(NC(=O)c2cc(-c3ccc(OC)c(OC)c3)nc3ccccc23)c1,i,.
COc1ccc(NC(=O)CCCn2nc(-c3cccs3)ccc2=O)cc1OC,.,i
COc1ccc(CNC(=O)c2ccc(NC(=O)Cn3c(C)cc(C)c(C#N)c3=O)cc2)c(OC)c1,+!,i
O=C(Cc1cccc2ccccc12)NCC1CCN(c2ncccn2)CC1,i,i
CS(=O)(=O)N1CCC(c2cccs2)CC1,i,i
O=C(c1ccco1)N1CCc2ccc(NS(=O)(=O)Cc3ccccc3)cc21,i,i
O=C(CCCS(=O)(=O)c1ccccc1)Nc1nc(-c2cc([N+](=O)[O-])cs2)cs1,+,i
COc1cc(-c2nnc(NC(=O)CCCS(=O)(=O)c3ccc(Cl)cc3)o2)cc(OC)c1OC,i,.
CCOC(=O)c1sc(NC(=O)c2ccncc2)c(C(=O)OCC)c1C,+,.
O=c1cc(-c2ccc(F)cc2)nc(SCc2nc(-c3cccs3)no2)[nH]1,i,.
CCCCn1c(=O)c2c(nc3n2CC(C)CN3c2ccc(OC)cc2)n(C)c1=O (configuration not stated),i,.
Cc1noc(C)c1S(=O)(=O)NCC(O)(c1ccccc1)C(F)(F)F (configuration not stated),i,i
SMILES,AMPAR-TARP mod,GIRK2 activator
Cn1nc2c3c(cccc3c1=O)-c1ccccc1-2,+,.
O=C(COc1cccc2c1CCN(Cc1ccccc1)C2=O)NC1CCCCC1,i,.
Cc1ccc(C(=O)N2CCN(c3nc(C)cc(N4CCCC4)n3)CC2)cc1,+,.
CC(=O)c1ccc(C(=O)Nc2nnc(-c3cc(C)n(C)n3)o2)cc1,+,i
Cn1c(=O)c2cc(C(=O)NCCc3ccccc3)sc2n(C)c1=O,i,i
Cc1ccc(C(CNC(=O)Cc2cccc3ccccc23)N(C)C)cc1 (configuration not stated),+,i
Cc1sc(NC(=O)c2ccc(S(=O)(=O)C(C)C)cc2)c(C#N)c1C,i,i
COc1ccc(F)cc1S(=O)(=O)Nc1cccc(-c2ccc(=O)n(C)n2)c1,+,i
Cc1ccc(C)c(CN2C(=O)N(c3ccc(C)c(Cl)c3)C3CS(=O)(=O)CC32)c1 (configuration not stated),i,i
COc1ccc(NC(=O)C(C)Sc2nnnn2-c2ccccc2)cc1 (configuration not stated),i,.
CCc1ccc(-n2c(-c3ccccc3)cn3c4c(=O)n(CCN5CCOCC5)c(=O)n(C)c4nc23)cc1,i,.
COc1ccc(CNC(=O)Cn2c(=O)n(CCCCC(=O)NCC(C)C)c(=O)c3ccccc32)cc1,i,.
Cn1nc(-c2cccc(NC(=O)c3cccnc3)c2)ccc1=O,+,i
O=C(NCCc1ccc(F)cc1)Nc1ccc([N+](=O)[O-])cc1,+,.
COc1ccc(NC(=O)CSc2nnc(C)c3ccccc23)c(OC)c1,i,i
O=C(c1nc2ccccc2s1)N1CCC(c2ccsc2)CC1,i,i
CCc1ccc(S(=O)(=O)N2CCN(c3ccc4nnc(-c5ccco5)n4n3)CC2)cc1,i,i
CCCN1C(=O)NC2(CCN(C(=O)Nc3cccc(C(F)(F)F)c3)CC2)C1=O,i,i
O=C(c1nnn(-c2ccccc2Cl)c1-c1ccncc1)N1CCN(c2ccc(F)cc2)CC1,i,i
COc1ccc(S(=O)(=O)/N=C2/C=C(Nc3cccc(C)c3)C(=O)c3ccccc32)cc1,+,.
CCCCOc1ccc(NC(=O)Nc2ccccc2N2CCNC(=O)C2)cc1,i,i
O=S(=O)(NCC(O)(c1ccco1)C1CC1)c1ccc2c(c1)OCCO2 (configuration not stated),i,i

# High-throughput results deposited in PubChem by several laboratories.
